Assay outcomes as filed in PubChem BioAssay.
NR5A2 inv ag: NR5A2 inverse agonism in reporter assay; 360,000 tested, 0.13% active; AID 602396; HEK293T StAR-luciferase reporter, LRH-1 transfected, 24 h; inhibition, % at 3.6 µM;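 active = inhibition above the mean inhibition of all tested compounds plus 3 SD, cut at about 73% in these data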;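 also: 0% = DMSO wells and 100% = reporter-only cells lacking LRH-1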
SRC2 inh: inhibits human steroid receptor coactivator 2; inhibition, % at 9 µM; 370,000 tested, 0.17% active; Q15596; HEK293 GAL4-SRC2 luciferase reporter, luminescence;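 active = inhibition above the mean inhibition of all tested compounds plus 3 SD, set per campaign, cut at about 52% in these data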;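 also: 0% = DMSO treated cells and 100% = cells given Gossypol at 36 µM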
NCOA3 inh: human NCOA3 inhibition; Q9Y6Q9; HEK293 GAL4-SRC3 luciferase reporter, luminescence; inhibition, % at 3.6 µM; 360,000 tested, 0.17% active;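 active = inhibition above a per-campaign cutoff, the mean of all compounds plus 3 SD, cut at about 60% in these data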;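 also: 0% = DMSO-treated cells and 100% = gossypol-treated cells at 36 µM; higher means less SRC3-driven luciferase light from the GAL4 reporter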
NCOA1 inh: inhibitors of human steroid receptor coactivator 1 (SRC1) | Q15788 | HEK293 GAL4-SRC1 luciferase reporter, luminescence | inhibition, % at 3.6 µM | 360,000 tested, 0.12% active;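 active = inhibition above the campaign mean plus 3 SD, with each screening campaign given its own cutoff, cut at about 60% in these data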;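 also: 0% = DMSO treated cells and 100% = gossypol at 36 µM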
LMP1 NFkB inh: Epstein-Barr LMP1 NF-kappaB reporter inhibition; LMP1-induced NF-kappaB luciferase reporter cells, luminescence; inhibition, % at 12.5 µM; 350,000 tested, 0.69% active; in the data active = inhibition above about 41%; inconclusive = no clear call, values can overlap the other calls;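 also: 0% = neutral control wells and 100% = reference inhibitor control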
Numbers without * were called inactive; u = inconclusive; x = no result shown. Compounds with a hit are over-represented: about 0.78% of the library has one in this group of screens.

SMILES | NR5A2 inv ag | SRC2 inh | NCOA3 inh | NCOA1 inh | LMP1 NFkB inh
Cc1cc(C2=NNC(=NC3CC3)SC2)c(C)n1-c1ccccc1 | 76.5* | 79.6* | 86.4* | 83.5* | 73.7*
Cc1cccc(NC(=O)Nc2c(C)n(C)n(-c3ccccc3)c2=O)c1C | 18.8 | 14.8 | -5.8 | -22.3 | 48.5*
COc1ccc(-c2c(Cc3ccccc3)nc(NC(=O)c3ccccc3)n2Cc2ccccc2)cc1 | x | 5.9 | x | x | x
S=C(NCc1ccccn1)NN=Cc1ccccn1 | 7.8 | -17.9 | -0.6 | -2.0 | 61.0*
CCOC(=O)C(C)Sc1nc(-c2cccs2)ccc1C#N (configuration not stated) | -3.2 | -30.5 | -12.8 | -24.9 | 59.6*
O=C(OCn1ncc(Cl)c(Cl)c1=O)c1ccccc1Cl | 14.4 | -78.2 | -54.5 | -95.3 | 86.5*
Cc1cc(N2CCN(C)CC2)ccc1NC(=O)c1c2c(nc3ccccc13)CCN(Cc1ccccc1)C2 | 9.2 | x | 21.6 | 7.9 | 77.1*
COc1ccc(/C=C\C(=O)NCc2ccc3c(c2)cc(C)n3C)cc1OC | -16.2 | 10.1 | -0.9 | -31.3 | 66.6*
Oc1c(CN2CCCCC2)cc(Br)c2cccnc12 | 1.5 | 14.3 | 0.3 | 6.0 | 71.8*
c1ccc2c(C3=NNC(=NC4CC4)SC3)c[nH]c2c1 | -141.9 | -57.6 | -115.6 | -133.1 | 40.0
CCN(CC)C(=O)CC[C@@H]1CC[C@]2(CCCN(Cc3ccc(Cl)cc3)C2)O1 | x | -4.4 | x | x | x
O=C1c2ccccc2C(Nc2ccc(Cl)cc2)N1CCN1CCOCC1 (configuration not stated) | -1.7 | 15.8 | -19.0 | 7.8 | 82.9*
C=COC(=O)CSc1nc(-c2cccs2)ccc1C#N | -52.0 | -66.5 | -56.2 | -50.2 | -20.5
COc1ccc(C(=O)Nc2cccc(C(=O)N/N=C/c3ccc(OC)cc3OC)c2)cc1 | -36.7 | -69.5 | -67.3 | -30.2 | 66.6*
CC[C@H]1CN2CCc3cc(OC)c(OC)cc3C2C[C@@H]1C[C@H]1NCCc2cc(OC)c(OC)cc21 (some centres not stated) | 103.9* | 70.3* | 95.4* | 95.9* | 88.0*
CCOC(=O)C1=C(C)NC(=O)NC1c1cn(-c2ccccc2)nc1-c1cccs1 (configuration not stated) | -6.0 | 15.7 | 11.7 | 3.1 | 1.5
CCc1n[nH]c(=S)n1/N=C/c1ccc2c(c1)OCO2 | 10.7 | 0.1 | 3.8 | 9.3 | 3.4
C[C@@H]1O[C@@H]1P(=O)(O)O | 8.1 | -6.6 | 3.8 | 6.0 | 74.8*
Cc1cc(C(=O)Nc2ccc(F)cc2)n(-c2ccccc2)n1 | x | 7.2 | x | x | x
CCCCn1cnc2c(=O)[nH]ccc21 | x | -6.0 | x | x | x
Oc1ccc2ccccc2c1N=Nc1ccccc1F | 6.3 | 8.8 | -5.6 | -9.1 | -15.8
CCN(CC)C(=O)CC[C@@H]1CC[C@]2(CCCN(C(=O)C3CCCCC3)C2)O1 | x | 4.0 | x | x | x
COc1nc(Nc2nc3ccccc3c(=O)[nH]2)nc2ccc(C)cc12 | 5.6 | -34.7 | 8.5 | -0.8 | 50.4*
CC(C)(C)OC(=O)NCc1cc(F)ccc1/C=C/S(=O)(=O)NC1CCCC1 | x | 3.3 | x | x | x
COc1cccc(NC(=O)C2CCCN2C(=O)NCc2ccccc2OC)c1 (configuration not stated) | x | 15.5 | x | x | x
SMILES | NR5A2 inv ag | SRC2 inh | NCOA3 inh | NCOA1 inh | LMP1 NFkB inh
CCCCS(=O)(=O)N1C2=NC3=C(C(=O)N(CCOC)C3=O)C3N(C)c4ccccc4[C@]23C[C@H]1CO (some centres not stated) | x | 5.2 | x | x | x
O=[N+]([O-])c1cc(CN2CCN(c3ccccc3)CC2)c(O)c2ncccc12 | 52.9 | -5.1 | 34.0 | 29.8 | 79.8*
N#Cc1ccccc1COc1ccc(/C=C/C(=O)O)cc1 | 27.4 | 69.1* | 14.4 | 5.4 | 24.8
CC(C)[N+](C)(CCOC(=O)C1c2ccccc2Oc2ccccc21)C(C)C | -4.2 | -11.7 | -12.1 | 0.1 | 80.9*
CC(=NNC(=S)Nc1cccc(Cl)c1)c1ccccn1 | 45.9 | 29.8 | 67.3* | 58.0 | 52.3*
CCOC(=O)C1=C(C)NC(C)=C(C(=O)OCC)C1c1cn(-c2ccccc2)nc1-c1ccco1 | 29.6 | 4.5 | -6.1 | -13.8 | 75.9*
Cc1ccc(C2CCC3(CCC(=O)N3CCOC(=O)Nc3cccc(C#N)c3)CC2)cc1 (configuration not stated) | x | 22.6 | x | x | x
N#Cc1cccc(C(=O)N2CCC(Oc3cccnc3)CC2)c1 | x | 2.5 | x | x | x
COc1ccc(C2CCC3(CCC(=O)N3CCOC(=O)NCc3ccc(Cl)cc3)CC2)cc1 (configuration not stated) | x | 23.0 | x | x | x
